# Measurements from the supplement of paper PMC11417369.
# ± gives the standard deviation of the averaged measurements. The full ranking holds about 25,000 sequences; the median of “ln(normalized median fluorescence intensity)” is about 10, and the highest 2% start at about 12. What follows is part of a selection rich in the highest values, with near analogues and random picks from the rest.
# Test system: PfAP2-G AP2 domain (GST-tagged)
# Experiment: gcPBM binding intensity (ln(normalized median fluorescence intensity)); higher = stronger DNA binding
# In short: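 Binding of GST-tagged P. falciparum DNA-binding domains, expressed in E. coli and used at about 25 μg on average, was carried out for 1 h in 1× PBS containing 1% milk, 0.2 mg/ml BSA, 0.5% salmon testes DNA and 0.03% Triton X-100. The target was an Agilent 4 × 180k array of primer-extended double-stranded 36-bp intergenic genomic probes plus negative controls, read with Alexa488 anti-GST antibody at 488 nm. Binding intensity is the highest Masliner-normalised natural-log median intensity across replicate spots of either probe orientation.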
row,Sequence,gcPBM binding intensity (ln)
1,GTTAATATTTTTGGGGGTACTTAAAAAAAAAAAAAA [XGTACX_site1477],11.7 ± 0.91
2,ACATAAATAATAAAAACACACATATGTACATATATA [CACACA_site1913],11.3 ± 0.79
3,TATATGTGGGTTTTTTTTATGTGTTTTTCTTTTTTT [CACACA_negctrl_site936],10.2 ± 0.18
4,TTACATTATATACATACACACCCACCCACAAAAAAA [CACACA_site8187],10.7 ± 0.47
5,ATATATTTTGATTGCACACAGAATTTAAATCATGAT [CACACA_site2343],10.1 ± 0.2
6,TGAAATTTATAATAGTGTACAAAGAAAAAAAAAAAA [XGTACX_site4965],11 ± 0.78
7,GATATAAGGGTATGAAGTACATAAATATTTTATGCT [XGTACX_site1886],11.3 ± 0.88
8,ACATTTTTGGTTTTAGTGCAATATGAATTATTTTAT,10.12 ± 0.078
9,TAAGGTTAAATAATATGTACATATTATTATATATAT [XGTACX_site6953],11.3 ± 0.72
10,TTTATTTTTCATTGGGGTACACAAGTTTATTTTATT [XGTACX_site4263],11.7 ± 0.96
11,GCCATAAAGATATATACACACATAAAAAAAAGTTAT [CACACA_site6674],10.1 ± 0.16
12,TTTCTTGGGAGACATGCATGTACCAGAACAAAATAA [TGCATGCA_site272],10.9 ± 0.64
13,AAAATAAAATAAAATACACACATACATACATACAAA [CACACA_site5366],10.01 ± 0.028
14,ATATCGAAAATTTGGTGTACATTTTTATTTGTTCAA [XGTACX_site3094],11.5 ± 0.93
15,TATATATTATACACGTGTACACATTATAACAATATA [XGTACX_site7799],11.7 ± 0.77
16,TTTTTTTTTTTGTTCACACATATACTTTTATTTTGG [CACACA_site4250],10.2 ± 0.23
17,TTTTATTTATCTTAATGTACACATTTATATATATAT [XGTACX_site8588],11.7 ± 1.3
18,AATCAAAAAAAATGTTGTACGCCTAATTATAATTAA [XGTACX_site8906],11.6 ± 0.8
19,AATTATTTTAGAAACACACAAATTAGAAAAAACATA [CACACA_site7673],10.2 ± 0.24
20,AGTAAATATATTATATGTACGTATCATAAAATATAT [XGTACX_site1567],11.6 ± 0.86
21,GTATTCATGCTAAAGGTGCAATAATTTTTATAATAA [GTGCAC_site9603],10.2 ± 0.21
22,TATAAATTATATATTTGTACGTATATCACATATATA [XGTACX_site7053],11.3 ± 0.84
23,ATAACATAACATAATACACACATATAAAAAAGAAAT [CACACA_site3028],10.1 ± 0.18

row,Sequence,gcPBM binding intensity (ln)
1,TGTATAGTCTAAAGTTGTACAAAAAAAAAAAAAAAA [XGTACX_site5764],11.3 ± 1
2,GTCTTAAAAATTAAAACACACGTTCACTTTCATATT [CACACA_site5803],10.05 ± 0.021
3,GTGTAATATGAAATGTGTACACACGCACACACAAAA [XGTACX_site6180],11.7 ± 1.1
4,TATTCCCCCAAACACACACACACACCCACATACCAC [CACACA_site2304],11.1 ± 0.78
5,AATGAAATAAAATAAAGTACATATATGTAAAAGTAG [XGTACX_site5650],11.4 ± 0.79
6,ATTTTTTTTTTTTTTTTGGGGGGGTATACTTTTAAA [CACACA_negctrl_site1020],11.9 ± 0.77
7,TCTTTTGTTTAACCTACATGCAGAATATAAGTCTTC [TGCATGCA_site99],10 ± 0.2
8,TTTCGATTATGTTTTTGTACGCAATATATTAATTCT [XGTACX_site3634],11.5 ± 1
9,GCATGGAACCATATATGTACATATATAAATAAATAA [XGTACX_site4996],11.2 ± 0.63
10,AAAATTATATATTATAGTACATAAAATTTTGATATA [XGTACX_site994],10.9 ± 0.56
11,GTTTGTATAGGTTCATGTACAAAAAAAAAAAAAAAA [XGTACX_site537],11 ± 0.83
12,TATTTTTTTTTTATATGTACATAATTTCAAATAAAT [XGTACX_site7747],11.4 ± 0.83
13,ATATAATTTAATTTCTGTACATAAGAGAAAAAACAA [XGTACX_site4865],11.1 ± 0.64
14,TTATGTATAAACACACGTACACACACTAAGTATATC [XGTACX_site3254],11.5 ± 1
15,GTAAATAATAAACACCGTACATGGTATAATTCAATG [XGTACX_site3655],10.7 ± 0.33
16,TATGTTAAAAAAAAATGTACATATGTTTTTGTTAAA [XGTACX_site4754],11.2 ± 0.86
17,ACTTATAAAATAACATGTACAAATATTTATTATATA [XGTACX_site133],11 ± 0.54
18,TATTATGTCTAAAATAACATATTAATATATTATTTC [CACACA_negctrl_site285],9.77 ± 0.11
19,ATTTTTTTTTTTTTTTTTTATATGCTCTCCATGAGA [CACACA_negctrl_site1225],9.7 ± 0.2
20,ATAAAAAAATAAATAACACACAAAATTACACGAAAA [CACACA_site3620],10.01 ± 0.049
21,ATCTGACAAAAGTGTACACATATATATATATATATA [CACACA_site4814],11.7 ± 1.2
22,GTATTATCTGCTTTTTGTACACATATATTTAAAAAA [XGTACX_site7603],11.4 ± 0.95
23,TGTTGTATTGAAGCTAAAAAATGAGGCAAAAAAAAA [CACACA_negctrl_site1189],10.2 ± 0.26

row,Sequence,gcPBM binding intensity (ln)
1,TTTGATTTTAATGTGTGTACACATTTATTTATATAA [XGTACX_site4806],11.8 ± 1.2
2,TTATAAAACACAAAATGTACAAAAAATTATAATTAA [XGTACX_site6859],10.7 ± 0.33
3,TATGTATATTTTTTTGTGCACATATATATATATATA,10.4 ± 0.35
4,AGAAAAAAAAAAAGTACACACATATAATATATATAT [CACACA_site2973],11.6 ± 1.2
5,CACACCCACAAAAACACACACAAAGGTGTTCTTATA [CACACA_site1293],10 ± 0.13
6,AATGGAAATTTTTCTTGTACACATATATGACATGTT [XGTACX_site1691],11.3 ± 0.86
7,AAAGATAAAATATATACACACACATAAATACGTACA [CACACA_site8275],11.3 ± 0.88
8,AAACCGAATTTACATGAATGTAAATTATGTTGTTTT [CACACA_negctrl_site1834],9.53 ± 0.13
9,ATATATATATAGTGTTGTACATTTAAAAATAATATA [XGTACX_site2627],11.2 ± 0.78
10,TTAAGAAACAAAGAAAGTACACAACATAATATAGAA [XGTACX_site477],11.4 ± 0.69
11,TATATACACATATATAAACACACAAAAAAAAAAAAA [CACACA_site8626],9.89 ± 0.48
12,TAAAGAAAAAAATGTTGTACTTTATGAAACATATTT [XGTACX_site412],11.2 ± 0.79
13,ATATATATATATATATGTACACATAAAAAGAAAGAA [XGTACX_site1603],11.7 ± 1.1
14,ATATATATTAACAATACACACGTGTATACCTTATTG [CACACA_site5258],10.5 ± 0.22
15,AATATATTTATATAGTGTACATTTTTTATATATGTA [XGTACX_site8142],11.3 ± 0.78
16,TTCCCCCCCAGACACACACACACATACATACCACAT [CACACA_site2305],11.8 ± 0.84
17,AAAAAAAAAAAAAAAAGTACACAGTAGAATTAAATG [XGTACX_site1843],11.7 ± 0.92
18,AATTTGTTATGTATATGTACATAAATAGATATATGA [XGTACX_site3930],11.2 ± 0.7
19,GTATAATTTAAAAAGTGTACATAAAGTTTTTATTAA [XGTACX_site1090],11.6 ± 0.81
20,TAAATAAAAATACAGTGTACTTTTTTCTATTTAAAA [XGTACX_site3288],11.7 ± 1.2
21,ATAAATACATTAAAATGTACATAAAAATATTACTGG [XGTACX_site1484],11.2 ± 0.67
22,TCTATTAATTAATATACACACATTAGATATAAATAT [CACACA_site7241],9.945 ± 0.092
23,CTTTTTTTTTAAAAATGTACACATTTTTGAAAATAC [XGTACX_site3127],11.4 ± 0.84

row,Sequence,gcPBM binding intensity (ln)
1,AAAGAAGGGAAACACACACACACACCCACAAAAAAA [CACACA_site3766],10.3 ± 0.33
2,ATTTTTATTTTTTTTGTGCACATTTTCATTTTCTAT [GTGCAC_site9580],10.54 ± 0.085
3,AATATATCTTTTTACGGCAACCATATTTTTCCCATT [CACACA_negctrl_site963],10.21 ± 0.064
4,ATACGAAGTACGTACACACACTTATATGTTACTAAA [CACACA_site7812],11.7 ± 1
5,ATCTTTCGTACATGTACACACAGAAAAAAAAAAAAA [CACACA_site2502],11.5 ± 1
6,TAATATGAAATGTGTACACACGCACCCACAAAAAAA [CACACA_site8949],11.8 ± 0.93
7,AACACATAAAAAAGGTGTACCATAAAATATACATAC [XGTACX_site4478],11.4 ± 0.76
8,TATTATGTATGTATATGTACGTATCTTATTTTATTT [XGTACX_site5008],11.3 ± 0.76
9,ATATAATATTACACAAGTACAAAAATTAATACTAAA [XGTACX_site482],11.1 ± 0.61
10,ATATATTAAAACCTAGTGCATTTGTACATATTTCAA,11 ± 0.52
11,TTATTTTCATATAGGTGTACATAAAAATATTCTTAT [XGTACX_site8861],11.6 ± 0.82
12,TAATACATACACACATGTACATACAGAAATAAATAA [XGTACX_site3245],11.2 ± 0.81
13,AAAAAAAAAAAAAAAACACACATATATGTATATATA [CACACA_site3276],10 ± 0.27
14,CATACACCCATACATACACACATACATATATATATA [CACACA_site8591],10.2 ± 0.11
15,TGTTTTGTTTTTTGGGGTACATGTTTTGTATTATAT [XGTACX_site7997],11.6 ± 0.78
16,AGGTCTATATAATAAGTGCATTTTTTTTTTTTTTTT [GTGCAC_site9664],10.2 ± 0.26
17,TCATTTCACAGACACACACACACAAGATATTTCCTT [CACACA_site7774],10.1 ± 0.11
18,ACGTATCAATTTATTGGTACACATAAATATATATAT [XGTACX_site5556],11.3 ± 0.92
19,TGTAATATGAAATGTGTACACACGCACCCACAAAAA [CACACA_site8948],11.6 ± 1
20,TTTTTTTTTTTTAGAGTACACACTTTTTTACATTTA [CACACA_site3836],11.4 ± 0.83
